Hits are enriched below; roughly 21% of the tested compounds scored in any of these assays.
DT40 TDP1 CPT – growth inhibition of DT40 Tdp1-/-;hTDP1 cells with camptothecin (screen for TDP1 inhibitors); chicken DT40 Tdp1-/-;hTDP1 cells + 20 nM CPT, ATP luminescence, 48 h; Potency, µM (doses to about 46.2 µM), inactives show at the highest dose activity change, negative = growth inhibition, hits mostly inhibitors; hit rate 12% among 420,000; AID 686979; also: potency is read from the fitted curve at half-maximal effect; % is scaled to controls: 0 for no effect and ±100 for the full control effect; nearly all actives have a fitted effect of over 55% in size
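Chicken DT40 Tdp1-/- cells complemented with human TDP1, 400 cells/well, exposed to compounds plus 20 nM camptothecin for at least 48 h at 37 C; viability read as ATP content by CellTiter-Glo luminescence.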
DRD3 agonist – agonists of human D3 dopamine receptor; P35462; D3R DiscoveRx beta-arrestin cells, luminescence, 90 min; max activation, %; hit rate 0.58% among 410,000; in the data active = max activation above about 30%; also: 0% is about no effect
Target sequence (P35462 whole entry, looked up): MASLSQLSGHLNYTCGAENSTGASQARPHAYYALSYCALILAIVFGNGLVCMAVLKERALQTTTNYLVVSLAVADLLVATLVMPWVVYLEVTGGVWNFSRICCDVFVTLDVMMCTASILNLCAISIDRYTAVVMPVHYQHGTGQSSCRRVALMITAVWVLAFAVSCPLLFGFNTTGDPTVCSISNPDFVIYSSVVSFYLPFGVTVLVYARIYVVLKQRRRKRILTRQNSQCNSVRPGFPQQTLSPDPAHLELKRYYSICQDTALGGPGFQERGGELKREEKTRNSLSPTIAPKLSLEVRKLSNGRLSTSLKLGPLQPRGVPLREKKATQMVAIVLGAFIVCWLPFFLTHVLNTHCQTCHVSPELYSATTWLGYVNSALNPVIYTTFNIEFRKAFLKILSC
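Agonist mode: compounds and dopamine controls were applied to plated cells for 90 min at 37 degrees C after an overnight attachment at 1500 cells/well. Luminescent read-out followed 30 - 60 minutes at room temperature with DiscoveRx detection reagent.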
DT40 TDP1 no CPT – qHTS for Inhibitors of human tyrosyl-DNA phosphodiesterase 1 (TDP1): qHTS in cells in absence of CPT | Potency, µM (series often up to 46.2 µM), without a hit: top-dose activity change, negative = growth inhibition, usual class: inhibitors | hit rate 15% among 420,000 | AID 686978, 2013 | DT40 Tdp1-/- hTDP1 cells, no CPT, ATP luminescence, 48 h; also: potency is read from the fitted curve at half-maximal effect; % is scaled to controls: 0 for no effect and ±100 for the full control effect; nearly all actives have a fitted effect of over 55% in size
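Growth kinetics read by CellTiter-Glo luminescence after ≥48 hr at 37 °C. Cells: DT40 Tdp1-/- stably carrying human TDP1, 400 per well, compound exposure in the absence of CPT (DMSO vehicle).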
D3 antag – D3 dopamine receptor (human) antagonism; D3R cells, DiscoveRx beta-arrestin luminescence, antagonist mode; hits give low values; max response, negative = inhibition, %; hit rate 2.5% among 360,000; in the data active = max response below about -50%; inconclusive = no clear call, values can overlap the other calls; also: % is scaled to controls: 0 for no effect and ±100 for the full control effect
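Cells plated overnight at 1500 cells/well, then exposed to library compounds with dopamine controls for 90 minutes at 37 degrees C. DiscoveRx reagent added for 30–60 minutes at room temperature; luminescence read, quantitative HTS format.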
IL-1B inflam inh – inflammasome signaling inhibition, IL-1 beta readout. activity change, % at 57.5 µM. THP-1 LPS/ATP IL-1B secretion, AlphaLISA, 16 h; hits give low values. hit rate 4.7% among 360,000; in the data active = activity change below about -50%; inconclusive = mostly about -30% to -49%; also: % is scaled to controls: 0 for no effect and ±100 for the full control effect
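Secreted IL-1B measured by AlphaLISA bead assay after 16 h compound exposure of THP-1 cells; compounds (final up to 57.5 uM) added 1 h before LPS (250 ng/mL) and ATP (1.25 mM) stimulation; lower signal means less secretion.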
ClpP mod – qHTS Assay for Activators of ClpP | ATP-dependent Clp protease proteolytic subunit (Bacillus subtilis (strain 168)), P80244 | purified B. subtilis ClpP, FRET peptide cleavage, 20 min | Potency, µM (doses to about 57.5 µM), inactives show top-dose activity change, negative = active | hit rate 1.9% among 340,000 | AID 651965, 2013; active = well fitted falling curve with a large enough effect; inconclusive = small, poorly fitted or top-dose-only effect; inactive = no such curve, though single readings can be large or run the other way; also: potency is read from the fitted curve at half-maximal effect; the source files actives as falling curves though it sought activators and does not explain the sign; nearly all actives have a fitted effect of over 65% in size
Target sequence (P80244 whole entry, looked up): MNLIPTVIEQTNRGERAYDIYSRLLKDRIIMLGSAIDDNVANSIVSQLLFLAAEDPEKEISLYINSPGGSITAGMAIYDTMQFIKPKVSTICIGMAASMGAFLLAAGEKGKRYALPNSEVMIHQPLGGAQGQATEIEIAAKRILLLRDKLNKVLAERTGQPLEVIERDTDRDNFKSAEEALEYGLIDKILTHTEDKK
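Purified B. subtilis ClpP, 10 microg/mL final in Tris/HCl pH8 with KCl, BSA, glycerol and Tween-20, cleaved an Abz/nitrotyrosine-quenched decapeptide. Fluorescence (ex 320, em 430) was read at 0 and 20 min at room temperature. Delta was normalized to 5.8 microM ADEP and DMSO/no-enzyme controls.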
* hit, by the source's call; i = inactive; ? = inconclusive; . = no result given; ! = not active in a repeat; [ ] = dose if it differs, or a comment. Unless noted, calls follow the shape of the dose curve; as a rule, active = well fitted inhibition curve with a large enough effect; inconclusive = small, poorly fitted or top-dose-only effect; inactive = flat fitted curve, though single readings scatter.

SMILES	DT40 TDP1 CPT	DRD3 agonist	DT40 TDP1 no CPT	D3 antag	IL-1B inflam inh	ClpP mod
COc1ccccc1CNc1ncnc2c1cnn2-c1ccc(C)cc1	-27%	8	-12%	.	.	4%
CN1CCN(c2nc(-c3cccc(NS(C)(=O)=O)c3)nc3ccccc23)CC1	-3%	.	-13%	.	.	.
CCOC(=O)c1sc2nc(SC)nc(-c3ccc(Cl)cc3)c2c1N	21µM*	3	15µM*	-9	-3	2%
C/C(=N\NC(=O)c1ccccc1O)c1ccc(NC(=O)Cc2ccccc2)cc1	-1%	-5	-12%	-10	0	-7%
CCCCn1nnnc1C(CCc1ccccc1)N1CCN(C/C=C/c2ccccc2)CC1 (centres undefined)	?	-13	23µM*	-58*	?	-4%
Cc1ccc(/C=[N+](\[O-])c2ccc(N(C)C)cc2)c2nsnc12	7.3µM*	-6	16µM*	?	-99*	.
CN(C)c1ccc(/C=N/NC(=O)CNC(=O)c2ccncc2)cc1	-15%	1	12%	12	31	4%
CCCCc1c(-c2ccccc2OC)ncn1CCc1ccccc1	21µM*	7	?	49	0	-1%
Cc1ccc([C@@H]2[C@@H]3C(=O)N(C)C(=O)[C@@H]3[C@]3(Cc4ccccc4)C(=O)N(Cc4ccccn4)CC(=O)N23)o1	-1%	12	3%	0	0	2%
O=S1(=O)CC(N2CCN(CCO)CC2)CN1Cc1cn(Cc2ccc(C(F)(F)F)cc2)nn1 (centres undefined)	-28%	-5	-20%	0	14	-2%
Cc1[nH]c2ccccc2c1C1(O)C(=O)N(C(C)C)c2ccccc21 (centres undefined)	-7%	-8	-5%	-7	33	1%
CC(C)(C)NC(=O)c1cccc(NC(=O)c2ccc3c(c2)C(=O)N(C(C)(C)C)C3=O)c1	?	8	10µM*	59	-96*	.
O=C(OCc1cccc([N+](=O)[O-])c1)c1ccc[nH]c1=O	-9%	3	-5%	-16	4	.
O=S1(=O)[C@H]2C[C@@H]3C=C[C@@]2(CN1Cc1ccc(F)cc1)O3	?	5	-1%	-21	17	-2%
O=C(Nc1ccc(F)cc1)c1cccc2ccccc12	-27%	-1	?	0	15	1%
Cc1nc2cccc(C(=O)Oc3ccc([N+](=O)[O-])cc3)c2o1	-18%	-16	-23%	-6	-10	-9%
O=C(CCCN1C(=O)/C(=C/c2ccccc2Cl)SC1=S)NNC(=O)c1ccncc1	?	-13	?	3	?	.
CCOc1ccc(-c2c(C(=O)N/N=C/c3ccc(C)cc3)nnn2-c2nonc2N)cc1	1.6µM*	2	?	1	10	-28%
O=C(NO)c1ccccc1	24µM*	10	22µM*	.	.	.
CCn1c(C(=O)NCc2ccccc2)cc2sc(Cl)cc21	?	-10	?	.	.	-2%
Oc1ccccc1-c1cc(C(F)(F)F)nc(-c2ccccc2)n1	-13%	12	?	1	31	.
COc1ccc(NC(=O)COC(=O)CCC2CCCC2)c(OC)c1	-2%	4	25%	15	-1	0%
COc1ccc(CN2CCC(n3nccc3NC(=O)C3CC3)CC2)c(Cl)c1OC	-8%	-4	-21%	-4	0	-4%
Cc1ccc(N2CC(NC(=O)c3ccco3)CC2=O)cc1C (centres undefined)	-7%	6	-8%	.	.	0%
COc1cccc(C(=O)N2CCCC(Nc3ccc(C)c(C)c3)C2)c1 (centres undefined)	-39%	7	-12%	-4	-3	-2%
SMILES	DT40 TDP1 CPT	DRD3 agonist	DT40 TDP1 no CPT	D3 antag	IL-1B inflam inh	ClpP mod
Cc1ccc(C(=O)Nc2ccccc2)cc1S(=O)(=O)Nc1ccc(Br)cc1	?	7	?	.	.	-5%
O=C(COc1ccc(F)cc1)N/N=C/c1cccc2cccnc12	21µM*	-3	16µM*	-14	164	1%
CCN(CC)CCCC(C)NC(=O)c1c(NC(=O)c2ccccc2)sc2c1CCCC2 (centres undefined)	18µM*	-22	?	-8	.	-1%
CCn1c(=O)c2cc(C(=O)N3CCN(C)CC3)sc2c2ccccc21	5%	-2	?	1	-22	4%
O=C(Cn1c(=O)c2cccn2c2cccnc21)NCc1ccccc1F	1%	8	-25%	.	.	4%
O=S(=O)(CCSc1ccccn1)c1nc2ccccc2s1	2.3µM*	7	5.2µM*	?	-106*	-1%
COC(=O)c1c(NC(=O)CN2CCC3(O)CCCCC3C2c2cc(OC)ccc2OC)sc(C)c1C (centres undefined)	13µM*	-4	10µM*	-20	-1	28µM*
Cc1cc(C(=O)NCc2nnc3n2CCN(Cc2ccc(F)cc2F)CC3)c(C)o1	-25%	.	-9%	.	.	.
Cc1cc(C)cc(OCC(=O)OC/C(O)=C(\C#N)c2nc3ccccc3[nH]2)c1	?	-8	21µM*	-23	-98*	-5%
Cc1ccc(S(=O)(=O)N2CCC(=O)N(C(COCc3ccc(C(F)(F)F)cc3)C(C)C)CC2)cc1 (centres undefined)	16µM*	24	12µM*	2	-24	1%
COc1ccc(N2CCN(c3nc4cc(C)ccc4cc3C=O)CC2)cc1	?	31*	?	-2	-64*	.
CCOC(=O)c1c(C)n(C)c2ccc(OCC(O)CN3CCC(C)CC3)cc12 (centres undefined)	?	-21	?	-102*	?	0%
CN1CCN(c2oc(/C=C/c3ccc(F)cc3)nc2C#N)CC1	?	-18	?	.	.	4%
O=C(c1cc(Sc2cccc(Cl)c2)nc2ccccc12)N1CCN(c2ccccn2)CC1	15µM*	1	?	111	-13	.
Cc1ccc(-c2noc(C3CCCN(C(=O)c4ccccc4Br)C3)n2)cc1 (centres undefined)	?	5	21µM*	-3	5	-1%
O=C(COC(=O)CNC(=O)C1CCCCC1)NC1CC1	-7%	.	-15%	.	.	-1%
Cc1cnc(C)c(-c2cc(F)cc3c2OC(CNC(=O)CN2CCCC2)C3)n1 (centres undefined)	9%	.	-17%	.	.	.
CCOc1ccccc1N(CC)C(=O)c1cc2c(=O)n(CC)c3ccccc3c2s1	15µM*	-7	16µM*	.	.	-14%
CN=c1scc(C)n1/N=C/c1cc(Br)c(O)c(OC)c1	?	4	16µM*	-7	11	0%

Screening results from PubChem.
